PubChem BioAssay AID651610 (Broad Institute, 2012)
In all, about 360,000 compounds went through this assay and about 3,900 (1.1%) were called active. The entries come from a sample that favours actives as a whole. Unmarked numbers belong to inactive results.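 The calls were made as follows: active = mean replicate inhibition score of at least 50 and every replicate individually at or above 50; inconclusive = only one of the two criteria met; inactive = mean below 50 and not all replicates reaching 50.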

Assay: inhibitors of HIV-1 Env-driven cell-cell fusion, primary screen, HeLa-JRFL effector, CEM21 target cells, luciferase (AID 651610);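 also: 0% = plate neutral controls and 100% = maraviroc near 300 nM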
Details: hits give high values; at 16.7 µM unless noted

First: C[C@H]1CN([C@@H](C)CO)C(=O)c2cc(Br)cnc2O[C@@H]1CN(C)S(=O)(=O)c1ccc(F)cc1
Second: CCC(=O)N(C)C[C@H]1Oc2ncc(-c3ccccc3OC)cc2C(=O)N([C@H](C)CO)C[C@H]1C
The inhibition of the first is higher: 48% for the first, -7.79% for the second.

First: C[C@@H]1CN([C@H](C)CO)C(=O)c2cccc(NS(=O)(=O)c3cn(C)cn3)c2O[C@H]1CN(C)Cc1ccc(C(=O)O)cc1
Second: COc1ccc(CN(C)C[C@H]2Oc3c(NS(=O)(=O)c4ccccc4)cccc3C(=O)N([C@@H](C)CO)C[C@H]2C)cc1
The inhibition of the first is higher: 16.1% for the first, 12% for the second.

Compared with `Cc1ccc(F)cc1S(=O)(=O)N[C@@H]1CCN(Cc2ccc(-c3ccccc3)cc2)C1`, `O=C(N[C@H]1CC[C@@H](CCNS(=O)(=O)c2cccc(Cl)c2)O[C@@H]1CO)c1ccccc1` is higher in inhibition: -7.12% for the first, 12.1% for the second.

Going from `CO[C@H]1CN(C)C(=O)c2cc(NC(=O)NC(C)C)ccc2OC[C@@H](C)NC[C@@H]1C` to `CO[C@@H]1CN(C)C(=O)c2cc(NS(=O)(=O)c3cccc(Cl)c3)ccc2OC[C@@H](C)NC[C@@H]1C`, the inhibition rises from -14% to 0.008%.

Going from `CCCNC(=O)N(C)C[C@H]1Oc2ncc(C#Cc3ccncc3)cc2C(=O)N([C@@H](C)CO)C[C@@H]1C` to `CCC(=O)N(C)C[C@@H]1Oc2ncc(C3=CCCC3)cc2C(=O)N([C@H](C)CO)C[C@@H]1C`, the inhibition falls from 0.597% to 0.169%.

Going from `C[C@@H]1CN([C@@H](C)CO)S(=O)(=O)c2ccc(C#Cc3ccc(F)cc3)cc2O[C@H]1CN(C)C(=O)NC1CCCC1` to `C[C@H]1CN([C@@H](C)CO)S(=O)(=O)c2ccc(C3=CCCC3)cc2O[C@@H]1CN(C)Cc1ccccc1`, the inhibition rises from -2.36% to 18.3%.

First: O=C(Cc1ccccn1)NCC[C@H]1CC[C@@H](NS(=O)(=O)c2ccc(F)cc2)[C@H](CO)O1
Second: COc1ccccc1-c1cn(CC[C@H]2CC[C@H](NC(=O)Cc3ccccn3)[C@H](CO)O2)nn1
The inhibition of the first is lower: -7.4% for the first, 1.37% for the second.

First: C[C@H](CO)N1C[C@H](C)[C@@H](CN(C)C(=O)Nc2ccc3c(c2)OCO3)Oc2ccc(NS(=O)(=O)c3ccc(Cl)cc3)cc2CC1=O
Second: C[C@@H]1CN([C@@H](C)CO)C(=O)Cc2cc(NC(=O)Nc3ccc4c(c3)OCO4)ccc2O[C@@H]1CN(C)C(=O)Nc1ccc2c(c1)OCO2
The inhibition of the first is lower: -30.5% for the first, -15.9% for the second.

First: C[C@H]1CN([C@@H](C)CO)S(=O)(=O)c2ccc(Br)cc2O[C@H]1CN(C)Cc1ccccn1
Second: C[C@H](CO)N1C[C@H](C)[C@H](CN(C)S(=O)(=O)c2cn(C)cn2)Oc2ccc(NS(=O)(=O)c3ccccc3)cc2C1=O
The inhibition of the first is higher: 16.3% for the first, 2.2% for the second.

Compared with `C[C@@H]1CN([C@@H](C)CO)C(=O)c2cc(NC(=O)Cc3ccccc3)ccc2O[C@@H](C)CCCCO[C@@H]1CN(C)C(=O)Nc1ccccc1`, `COc1ccc(S(=O)(=O)N(C)C[C@H]2OCCCC[C@@H](C)Oc3ccc(NC(=O)c4ccncc4)cc3C(=O)N([C@H](C)CO)C[C@@H]2C)cc1` is lower in inhibition: 34.3% for the first, 13.6% for the second.

First: COc1cccc(NC(=O)N[C@@H]2CC[C@H](CC(=O)NCc3ccccn3)O[C@H]2CO)c1
Second: COc1cccc(S(=O)(=O)Nc2ccc3c(c2)[C@@H]2C[C@H](CC(=O)NC4CCCCC4)O[C@H](CO)[C@@H]2O3)c1
The inhibition of the first is lower: -38% for the first, -12.8% for the second.

Going from `COc1ccc2c3c([nH]c2c1)[C@@H](CO)N(C(=O)c1ccccc1)CC31CCN(Cc2cccnc2)CC1` to `COc1ccc(NC(=O)N(C)C[C@@H]2Oc3ccc(NC(=O)Cc4cn(C)c5ccccc45)cc3CC(=O)N([C@@H](C)CO)C[C@H]2C)cc1`, the inhibition falls from -8.66% to -18.3%.

Compared with `CCc1cnc(N2[C@H](C#N)[C@H](c3ccc(C4=CCCC4)cc3)[C@@H]2CO)s1`, `CS(=O)(=O)N1[C@H](C#N)[C@H](c2ccc(C#CC3CCCC3)cc2)[C@H]1CO` is lower in inhibition: 1.6% for the first, 1.54% for the second.

Going from `Cc1noc(C)c1NC(=O)Nc1ccc2c(c1)C(=O)N([C@H](C)CO)C[C@@H](C)[C@H](CN(C)S(=O)(=O)c1ccc(Cl)cc1)OCCCC[C@H](C)O2` to `C[C@@H]1CN([C@@H](C)CO)C(=O)c2cc(NC(=O)Nc3ccc4c(c3)OCO4)ccc2O[C@@H]1CN(C)C(=O)Nc1ccc2c(c1)OCO2`, the inhibition rises from -20.3% to 16%.

Compared with `CCC(=O)N[C@H]1C=C[C@@H](CC(=O)NCC2CCCCC2)O[C@H]1CO`, `C[C@@H]1CN([C@H](C)CO)C(=O)c2cccc(NC(=O)Nc3cccc4ccccc34)c2O[C@@H]1CN(C)Cc1ccccc1` is lower in inhibition: 4.15% for the first, -16.3% for the second.

Compared with `CC(=O)N1C[C@@H](CO)[C@@H](N(C)C(=O)C(C)(C)C)C[C@H]1c1ccccc1Br`, `CCCCNC(=O)C[C@@H]1C[C@@]2(C(=O)OC)CC(C)(C)CC=C2N(Cc2ccco2)C1=O` is higher in inhibition: -6.57% [at 12.3 µM] for the first, 5.33% [at 12.3 µM] for the second.

First: CCOC1=C2[C@@H](CN(S(=O)(=O)c3ccc(C)cc3)[C@H]2c2ccccc2F)[C@H]2C(=O)N(Cc3ccccc3)C(=O)[C@H]2C1
Second: Cc1cccc([C@@H]2[C@@H]3C(=O)N(Cc4ccccc4)C(=O)[C@@H]3[C@]3(Cc4ccc(Cl)cc4)C(=O)N(c4cccc(Cl)c4)C(=O)N23)c1
The inhibition of the first is higher: 12.3% [at 12.3 µM] for the first, -14.5% [at 12.3 µM] for the second.

First: O=C1[C@H]2[C@@H](c3ccc(Cl)cc3)N3C(=O)N(c4cccc(F)c4)C(=O)[C@@]3(Cc3ccccc3)[C@H]2C(=O)N1C1CCCCC1
Second: Cc1ccc(Cc2c(-c3ccc(Cl)cc3)nc3c4ccccc4ccn23)cc1
The inhibition of the first is higher: 1.92% [at 12.3 µM] for the first, 0.563% [at 12.3 µM] for the second.

Compared with `CCOC(=O)[C@]12CCC=C1N(Cc1ccco1)C(=O)[C@H](CC(=O)NCc1cccc(C(F)(F)F)c1)C2`, `CCOC(=O)c1c(NC(=O)CSc2cn(CC)c3ccccc23)sc2c1CCC2` is higher in inhibition: 18.4% [at 12.3 µM] for the first, 40.8% [at 12.3 µM] for the second.

Going from `Cc1ccc(C(NC(=O)C2CCN(CCOc3ccc(Cl)cc3Cl)CC2)c2ccccn2)cc1` (centres undefined) to `O=C(NC(c1ccc(Cl)cc1)c1cnccn1)C1CCN(Cc2ccc(Cl)cc2)CC1` (centres undefined), the inhibition rises from 6.28% [at 12.3 µM] to 16.4% [at 12.3 µM].

First: CN1CCN(CCCCOc2ccccc2-c2ccccc2)CC1
Second: S=C(c1ccc(-c2ccccc2)o1)N1CCCCC1
The inhibition of the first is higher: 6.99% [at 12.3 µM] for the first, -140% [at 12.3 µM] for the second.

First: CCOC(=O)c1c(NC(=O)C2(C)Cc3ccccc3C(=O)O2)sc2c1CCCC2 (centres undefined)
Second: COc1ccc(-c2nn(C)c(=O)c3ccccc23)cc1CNC(=O)C1CCCCC1
The inhibition of the first is lower: 14.6% [at 12.3 µM] for the first, 23.3% [at 12.3 µM] for the second.

First: Cc1ccc(Cc2c(-c3ccc(C)cc3)nc3c4ccccc4ccn23)cc1
Second: CSc1ccc(Oc2cccc3c2S(=O)(=O)N([C@H](C)c2ccccc2)C[C@@H](COCc2ccccc2)O3)cc1C
The inhibition of the first is higher: 14.4% [at 12.3 µM] for the first, 10.8% [at 12.3 µM] for the second.

Compared with `O=S1(=O)c2c(cccc2N2CCCC2)O[C@H](COCc2ccccc2)CN1C1CC1`, `COc1ccc(S(=O)(=O)N2CCOCC2)cc1NC(=O)COc1ccccc1` is higher in inhibition: -8.42% [at 12.3 µM] for the first, -4.29% [at 12.3 µM] for the second.

Going from `CCCOc1ccc(F)cc1-c1cc(C(=O)NCc2ccc(F)cc2)[nH]n1` to `Cc1ccc(O)c(-c2cc(C(=O)NCc3ccccc3)[nH]n2)c1`, the inhibition falls from -16.3% [at 12.3 µM] to -126% [at 12.3 µM].

Going from `Cn1c(Nc2cccc(Cl)c2)nc2ccccc21` to `Cc1cccc(Nc2nc(NCCO)nc(N3CCCC3)n2)c1`, the inhibition rises from -29.5% [at 12.3 µM] to -14.8% [at 12.3 µM].

In the case of `Cc1ccc(S(=O)(=O)N2C[C@@H]3CCCC[C@@H]3[C@@H](C)[C@H]2c2cn(Cc3ccccc3)c3ccc(F)cc23)cc1`, the inhibition is reported as 77% [at 12.3 µM] (active).
With `Cc1cccc(N2C(=O)N3[C@H](c4ccc(F)cc4)[C@@H]4C(=O)N(C5CCCCC5)C(=O)[C@@H]4[C@]3(Cc3ccccc3)C2=O)c1` the inhibition was 55.1% [at 12.3 µM] (active).
With `O=C1[C@H]2[C@@H](c3ccc(F)cc3)N3C(=O)N(c4ccc(C(F)(F)F)cc4)C(=O)[C@@]3(Cc3ccccc3)[C@H]2C(=O)N1C1CCCCC1` the inhibition was 79% [at 12.3 µM] (active).
In the case of `COC(=O)[C@@]12C[C@@H](CC(=O)NCc3cccc(C(F)(F)F)c3)C(=O)N(Cc3ccco3)C1=CCC(C)(C)C2`, the inhibition is reported as 74.9% [at 12.3 µM] (active).
For `Cc1cccnc1C(NC(=O)C1CCN(Cc2ccc(Cl)c(Cl)c2)CC1)c1ccc(Cl)cc1` (centres undefined), the inhibition was 62.7% [at 12.3 µM] (active).
In the case of `OCCN1CCN(C(=S)c2ccc(-c3ccccc3)cc2)CC1`, the inhibition is reported as 71.3% [at 12.3 µM] (active).
For `CCOC(=O)c1c(NC(=O)C(C)Sc2c[nH]c3ccccc23)sc2c1CCC2` (centres undefined), the inhibition was 67% [at 12.3 µM] (active).
For `c1ccc(Cc2c(-c3ccco3)nc3c4ccccc4ccn23)cc1`, the inhibition was 65.9% [at 12.3 µM] (active).
In the case of `O=S1(=O)c2c(cccc2N2CCCCC2)O[C@H](COCc2ccccc2)CN1C1CC1`, the inhibition is reported as 102% [at 12.3 µM] (active).
In the case of `Cc1cc(O)ccc1-c1cc(C(=O)NCc2cc(C(F)(F)F)cc(C(F)(F)F)c2)[nH]n1`, the inhibition is reported as 59.8% [at 12.3 µM] (active).
In the case of `OCCCNc1nccc(-c2cc(Nc3cccc(Cl)c3)ncn2)n1`, the inhibition is reported as 95.7% [at 12.3 µM] (active).
For `COc1ccc(-c2nn(C)c(=O)c3ccccc23)cc1NC(=O)COc1ccccc1`, the inhibition was 79.8% [at 12.3 µM] (active).
